Experimental data from PubChem BioAssay (EPA / NIEHS).
Inconclusive results are not listed. The source made the active and inactive calls. The calls were made as follows: active = hit-call score of the fitted dose curve at least 0.9, where 1 is the maximum; inconclusive = response in the unintended direction; inactive = score below 0.9.

The compounds below were run on HMG-CoA synthase (HMGCS2), HMGCS2 (gene 3158) (assay: CLD_HMGCS2_6hr: CellzDirect (CLD) Gene Expression Assay for HMG-CoA synthase (HMGCS2) at 6 hours (AID 2283682);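 also: actives raise HMGCS2 transcript above the 0.2% DMSO vehicle baseline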).
Method: CLD_6hr is a cell-based, multiplexed-readout assay that uses hepatocyte, a human liver primary cell, with measurements taken at 6 hours after chemical dosing in a 96-well plate.CLD_HMGCS2_6hr is one of 16 assay component(s) measured or calculated from the CLD_6hr assay. It is designed to make measurements of mRNA induction, a form of inducible reporter, as detected with chemiluminescence signals by Quantitative Nuclease Protection Assay (qNPA) technology.Data from the assay component CLD_HMGCS2_6hr was analyzed at the endpoint, CLD_HMGCS2_6hr, in the positive analysis fitting direction relative to DMSO as the negative control and baseline of activity. Using a type of inducible reporter, gain-of-signal activity can be used to understand changes in the reporter gene as they relate to the gene HMGCS2. Furthermore, this assay endpoint can be referred to as a primary readout. To generalize the intended target to other relatable targets, this assay endpoint is annotated to the lyase intended target family, where subfamily is HMG-CoA synthase.
Human hepatocyte cultures were treated daily for two consecutive days with fresh dosing solutions containing appropriate concentrations of the 320 ToxCast chemicals (chemical identities were blinded to CellzDirect and other ToxCast collaborators), vehicle control (0.2% DMSO), and positive control inducers as summarized in Table 1. Due to the large number of treatment groups and chemicals examined, the ToxCast chemicals were divided into two groups (spanning two independent cultures of hepatocytes from separate donor preparations (Hu778: ToxCast plates 1 and 2; Hu776: ToxCast plates 3 and 4). Each preparation of human hepatocyte cultures was treated with respective vehicle control, medium only control, set of six positive controls/reference chemicals for the five hepatic receptor pathways, and a subset of eight of the ToxCast chemicals (indoxacarb, pyrithiobac-sodium, norflurazon, cyhalofop-butyl, methomyl, thiram, acetochlor, and propiconazole). These replicate data, coupled with internal replicates designed within the blinded ToxCast chemical library, provided additional data to evaluate interindividual differences between hepatocyte preparations and their potential impact on chemical profiles.Cell morphology and integrity were evaluated using phase-contrast microscopy as an indicator of hepatocyte cell health (Tyson & Green, 1987). Cultures for each treatment group (i.e., media, vehicle [0.2% DMSO], positive control inducers [multiple concentrations], and the ToxCast chemicals [multiple concentrations]) were observed and cell morphology was assessed relative to vehicle control cultures at each harvest time point (0, 6, 24, or 48 h). […] Images were evaluated at the conclusion of the study to assess changes in cell integrity and account for the effects of chemical exposure on uncharacteristic changes in concentration-dependent gene expression profiles. The results from these determinations of apparent cytotoxicity were annotated (yes/no) alongside the corresponding qNPA data for reference.At the conclusion of each treatment period, hepatocyte cultures (96-well) were washed with 1 volume of HBSS, lysed by addition of 25 ul ArrayPlate lysis buffer (HTG, Tucson, AZ), and 70 ul/well of Denaturation Oil, denatured by incubation at 95C for 10 min, and frozen at approximately -70C until analysis by nuclease protection assay (qNPA) (Roberts et al., 2007). For qNPA analysis, cell lysates were thawed at 50C for approximately 30 min, qNPA probes were added, and samples were incubated at 95C for 10 min to begin the detection process by denaturing the target RNA, dissociating the duplexes and secondary structure hybridization. At the conclusion of the hybridization period, S1 nuclease reagent was added to each sample to digest all nonprotected nucleotides at 50C for 60-90 min. […]

SMILES	outcome	AC50
COC(=O)NS(=O)(=O)c1ccc(N)cc1	inactive	
Cc1ccc(N=CN(C)C=Nc2ccc(C)cc2C)c(C)c1	inactive	
CC1(C)C(C=C(Cl)Cl)C1C(=O)OC(C#N)c1cccc(Oc2ccccc2)c1 (stereo unspecified)	inactive	
CCNP(=S)(OC)O/C(C)=C/C(=O)OC(C)C (stereo unspecified)	inactive	
COc1cc(OC)nc(NC(=O)NS(=O)(=O)c2ncccc2OCC(F)(F)F)n1	inactive	
CCOc1cc(C(C)(C)C)ccc1C1COC(c2c(F)cccc2F)=N1 (stereo unspecified)	inactive	
CS(=O)(=O)c1cc(C(F)(F)F)ccc1C(=O)c1cnoc1C1CC1		3970 nM (active)
N#Cc1c[nH]cc1-c1cccc2c1OC(F)(F)O2	inactive	
CCOC(=O)C(C)OC(=O)c1cc(Oc2ccc(C(F)(F)F)cc2Cl)ccc1[N+](=O)[O-] (stereo unspecified)		24.1 nM (active)
CC1(C)C(C(=O)OC(C#N)c2cccc(Oc3ccccc3)c2)C1(C)C (stereo unspecified)	inactive	
C=C(C)CN(CC)c1c([N+](=O)[O-])cc(C(F)(F)F)cc1[N+](=O)[O-]	inactive	
CSC(=O)c1c(C(F)F)nc(C(F)(F)F)c(C(=O)SC)c1CC(C)C	inactive	
Cc1cnc(C2=NC(C)(C(C)C)C(=O)N2)c(C(=O)O)c1 (stereo unspecified)	inactive	
COc1ccc(-c2ccccc2)cc1NNC(=O)OC(C)C	inactive	
CCCN(CC)CC1COC2(CCC(C(C)(C)C)CC2)O1 (stereo unspecified)	inactive	
COC(=O)NC(=S)Nc1ccccc1NC(=S)NC(=O)OC	inactive	

SMILES	outcome	AC50
CCOc1nc(F)cc2nc(S(=O)(=O)Nc3c(Cl)cccc3Cl)nn12	inactive	
Clc1cccc(C(Cl)(Cl)Cl)n1	inactive	
CC1(C)CON(Cc2ccccc2Cl)C1=O	inactive	
CCSC(=O)N1CCCCCC1	inactive	
COCC(=O)N(c1c(C)cccc1C)C(C)C(=O)OC (stereo unspecified)	inactive	
Nc1cnn(-c2ccccc2)c(=O)c1Cl	inactive	
C=CCOC(=O)C(C)(C)OC(=O)c1cc(-n2c(=O)cc(C(F)(F)F)n(C)c2=O)ccc1Cl	inactive	
CCC(C)n1c(=O)[nH]c(C)c(Br)c1=O (stereo unspecified)	inactive	
Nc1c(Cl)c(Cl)nc(C(=O)O)c1Cl	inactive	
Cn1c(-c2ccccc2)cc(-c2ccccc2)[n+]1C	inactive	
CC(C)N1C(=O)c2ccccc2NS1(=O)=O		7.35 nM (active)
CCN(CC)c1nc(C)cc(OP(=S)(OC)OC)n1	inactive	
O=C(Nc1ccccc1-c1ccc(Cl)cc1)c1cccnc1Cl	inactive	
CCNC(=O)NC(=O)C(C#N)=NOC	inactive	
O=c1n(Cl)c(=O)n(Cl)c(=O)n1Cl	inactive	
